From PubChem BioAssay
Active and inactive are the calls of the source.

How the values were obtained:
[1] = test system: Plasmodium falciparum Sir2 (PF13_0152, Sir2A); assay: Plasmodium falciparum Sir2A binding compounds – biochemical, small-molecule microarray, 635 nm fluorescence, primary screen (AID 1098); conditions: fluorescence 635 nm, higher = more signal;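 also: score merges spot fluorescence intensity with its signal-to-noise ratio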
[2] = probe aDKK1 binding to arrayed compounds – biochemical, biotinylated probe, 635/667 nm fluorescence, primary screen (AID 1099); conditions: small-molecule microarray, higher = more signal;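 also: score merges 667nm spot fluorescence with signal to noise across triplicate slides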
[3] = probe aCHRDL2 binding to arrayed compounds – biochemical, biotinylated probe, 635/667 nm fluorescence, primary screen (AID 1100); conditions: small-molecule microarray, higher = more signal
[4] = change in splice reporter luminescence, either direction, cell-based, HEK293, spliceosome inhibition project, primary screen (AID 1101); conditions: HEK293 splicing luciferase reporter, 24 h, higher = more signal, called active from +8 up or from −8 down;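 also: HEK293 cells carrying a splicing-competent luciferase reporter gene; test concentration not given here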
[5] = target: Fibroblast growth factor 10 (Homo sapiens) (UniProt O15520); assay: compounds binding fibroblast growth factor 10 – biochemical, small-molecule microarray, 635 nm fluorescence, primary screen (AID 1102); conditions: FGF10 binding, fluorescence 635 nm, higher = more signal
[6] = test system: glycogen synthase kinase-3 (GSK3A per assay name; protocol says GSK3B); assay: compounds binding glycogen synthase kinase-3 – biochemical, small-molecule microarray, 635 nm fluorescence, GSK3A, primary screen (AID 1103); conditions: fluorescence 635 nm, higher = more signal; also: the record names both GSK3A and GSK3B
[7] = target: Epidermal growth factor receptor (Homo sapiens) (UniProt P00533); assay: compounds binding epidermal growth factor receptor – biochemical, small-molecule microarray, 635 nm fluorescence, primary screen (AID 1104); conditions: EGFR binding, higher = more signal;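 also: score merges 667 nm emission intensity with spot signal to noise over triplicate slides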
[8] = target: Follistatin-related protein 3 (Homo sapiens) (UniProt O95633); assay: compounds binding follistatin-related protein 3 – biochemical, small-molecule microarray, 635 nm fluorescence, primary screen (AID 1105); conditions: FSTL3 binding, higher = more signal;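 also: score merges emission near 667 nm and signal to noise per printed spot across three slides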
[9] = target: Dickkopf-related protein 1 (Homo sapiens) (UniProt O94907); assay: small molecules binding DKK1 protein – biochemical, small-molecule microarray, 635 nm fluorescence scan, primary screen (AID 1106); conditions: higher = more signal;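 also: score merges emission near 667 nm with signal to noise over three replicate slides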
[10] = test system: Inhibin beta A chain (activin A); assay: small molecules binding activin A – biochemical, small-molecule microarray, 635 nm fluorescence scan, primary screen (AID 1107); conditions: INHBA, higher = more signal;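 also: mouse activin A protein probed at 4.33 µg/mL on printed slides; score merges bound-protein fluorescence near 667 nm with spot signal-to-noise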
[11] = test system: Human papillomavirus type 1a protein E7 (residues 44-93); assay: small molecules binding HPV E7 44-93 – biochemical, small-molecule microarray, residues 44-93, 635 nm fluorescence, primary screen (AID 1108); conditions: fluorescence 635 nm, higher = more signal;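 also: E7 fragment applied at 1 µg/mL in TBST for 1 h at 4 C; score combines spot fluorescence with its signal to noise ratio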
[12] = hepatitis C replication reporter changes, two-sided – Huh7 cells, luciferase reporter, HCV replication inhibitor project, primary screen (AID 1109); conditions: Huh7 HCV replicon luciferase reporter, 48 h; higher = more signal;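 also: huh7 hepatoma cells harbouring a luciferase neomycin HCV replicon reporter; luciferase luminescence as measure of HCV replicon replication; test concentration not given here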
[13] = target: Left-right determination factor 2 (Homo sapiens) (UniProt O00292); assay: small molecules binding LEFTY2 protein – biochemical, small-molecule microarray, 635 nm fluorescence scan, primary screen (AID 1110); conditions: higher = more signal
[14] = target: Calmodulin-1 (Homo sapiens) (UniProt P0DP23); assay: small molecules binding calmodulin-1 with EGTA – biochemical, small-molecule microarray, Cy5-labelled CALM1, profiling panel (AID 1111); conditions: Cy5-CALM1 binding fluorescence, higher = more signal;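 also: labelled calmodulin applied in Tris saline Tween buffer holding calcium plus EGTA and DTT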
[15] = target: Calmodulin-1 (Homo sapiens) (UniProt P0DP23); assay: small molecules binding Ca-loaded calmodulin-1 – biochemical, small-molecule microarray, Cy5-labelled CALM1, plus calcium, artefact control for SMM control-protein annotation, profiling panel (AID 1112); conditions: Cy5-CALM1 binding fluorescence, higher = more signal;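 also: score merges spot fluorescence with signal to noise from triplicate slides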
[16] = probe aWnt5a binding to arrayed compounds – biochemical, biotinylated probe, 635/667 nm fluorescence, primary screen (AID 1113); conditions: small-molecule microarray, higher = more signal;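 also: score merges 667 nm fluorescence intensity with signal-to-noise per printed feature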
[17] = probe aShh binding to arrayed compounds – biochemical, biotinylated probe, 635/667 nm fluorescence, primary screen (AID 1114); conditions: small-molecule microarray, higher = more signal;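 also: probe is biotin-labelled aShh protein from a stem cell growth factor screen; measures binding of labelled protein to compounds printed on the slide; score merges feature fluorescence at 667 nm with signal-to-noise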
[18] = probe aNog binding to arrayed compounds – biochemical, biotinylated probe, 635/667 nm fluorescence, primary screen (AID 1115); conditions: small-molecule microarray, higher = more signal;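 also: probe is biotinylated aNog protein used at 0.15 µg/mL for 1 h at 4 C; z-score combines 667 nm fluorescence of each spot with its signal to noise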
[19] = target: Torsin-1A-interacting protein 1 (Homo sapiens) (UniProt Q5JTV8); assay: compound microarray binding of lysate hLAP1 – cell lysate, small-molecule microarray, COS7 lysate, 635/667 nm fluorescence, primary screen (AID 1116); conditions: 635 nm fluorescence, higher = more signal
[20] = target: Alpha-bungarotoxin (Bungarus multicinctus) (UniProt P60615); assay: compounds binding labelled alpha-BTX control protein – biochemical, small-molecule microarray, Alexa647 label, 635/667 nm fluorescence, artefact control for SMM control protein annotation, profiling panel (AID 1117); conditions: alpha-BTX-A647 binding fluorescence, higher = more signal
Sequence of Alpha-bungarotoxin (Bungarus multicinctus) (P60615 whole entry, looked up): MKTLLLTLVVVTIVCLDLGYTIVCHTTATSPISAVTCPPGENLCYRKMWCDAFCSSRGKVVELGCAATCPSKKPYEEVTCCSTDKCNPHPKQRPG

Sequence of Fibroblast growth factor 10 (Homo sapiens) (O15520 whole entry, looked up): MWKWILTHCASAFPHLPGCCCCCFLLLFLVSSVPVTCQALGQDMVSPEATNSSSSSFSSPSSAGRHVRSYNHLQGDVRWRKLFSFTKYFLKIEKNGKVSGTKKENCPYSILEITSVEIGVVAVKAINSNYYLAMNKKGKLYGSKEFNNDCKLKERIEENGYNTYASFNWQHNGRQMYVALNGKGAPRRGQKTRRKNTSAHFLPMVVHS
Sequence of Dickkopf-related protein 1 (Homo sapiens) (O94907 whole entry, looked up): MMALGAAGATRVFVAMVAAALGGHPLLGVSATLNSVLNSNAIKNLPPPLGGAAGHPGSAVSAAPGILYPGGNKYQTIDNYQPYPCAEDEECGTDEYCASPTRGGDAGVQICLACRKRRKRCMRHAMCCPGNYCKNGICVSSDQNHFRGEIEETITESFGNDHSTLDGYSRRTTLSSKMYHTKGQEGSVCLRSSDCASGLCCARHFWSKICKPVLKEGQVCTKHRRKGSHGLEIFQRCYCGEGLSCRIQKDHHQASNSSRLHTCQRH
Sequence of Epidermal growth factor receptor (Homo sapiens) (P00533 whole entry, looked up): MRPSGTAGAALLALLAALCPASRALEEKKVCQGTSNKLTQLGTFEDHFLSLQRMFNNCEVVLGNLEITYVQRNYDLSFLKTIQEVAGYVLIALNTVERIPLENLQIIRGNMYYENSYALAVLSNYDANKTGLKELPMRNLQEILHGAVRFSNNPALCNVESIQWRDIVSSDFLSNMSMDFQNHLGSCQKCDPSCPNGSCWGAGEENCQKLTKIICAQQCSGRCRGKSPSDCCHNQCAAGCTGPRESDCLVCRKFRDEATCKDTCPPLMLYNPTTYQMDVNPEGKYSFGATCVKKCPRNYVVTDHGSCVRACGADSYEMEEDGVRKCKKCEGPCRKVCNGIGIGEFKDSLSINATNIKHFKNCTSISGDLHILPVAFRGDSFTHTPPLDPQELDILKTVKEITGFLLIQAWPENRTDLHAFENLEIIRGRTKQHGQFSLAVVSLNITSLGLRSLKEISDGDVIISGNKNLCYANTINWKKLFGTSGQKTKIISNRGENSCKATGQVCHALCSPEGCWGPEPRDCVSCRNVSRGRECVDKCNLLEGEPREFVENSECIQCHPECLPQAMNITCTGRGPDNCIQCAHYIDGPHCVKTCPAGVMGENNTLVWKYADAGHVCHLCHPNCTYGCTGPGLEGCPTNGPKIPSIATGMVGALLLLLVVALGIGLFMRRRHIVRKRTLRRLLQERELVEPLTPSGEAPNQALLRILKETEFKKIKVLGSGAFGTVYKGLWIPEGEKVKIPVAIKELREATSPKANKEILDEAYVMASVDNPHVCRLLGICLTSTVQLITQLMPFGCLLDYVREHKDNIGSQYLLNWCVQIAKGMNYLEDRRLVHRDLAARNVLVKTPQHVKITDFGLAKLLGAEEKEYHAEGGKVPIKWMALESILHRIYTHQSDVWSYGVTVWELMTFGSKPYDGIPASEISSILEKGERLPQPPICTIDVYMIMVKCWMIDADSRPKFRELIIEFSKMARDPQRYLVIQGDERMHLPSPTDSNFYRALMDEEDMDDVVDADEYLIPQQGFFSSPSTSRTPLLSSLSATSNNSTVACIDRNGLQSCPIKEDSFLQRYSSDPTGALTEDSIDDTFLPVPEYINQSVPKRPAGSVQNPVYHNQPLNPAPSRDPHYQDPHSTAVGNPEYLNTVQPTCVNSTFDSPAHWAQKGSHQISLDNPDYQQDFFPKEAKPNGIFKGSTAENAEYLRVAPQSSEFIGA
Sequence of Follistatin-related protein 3 (Homo sapiens) (O95633 whole entry, looked up): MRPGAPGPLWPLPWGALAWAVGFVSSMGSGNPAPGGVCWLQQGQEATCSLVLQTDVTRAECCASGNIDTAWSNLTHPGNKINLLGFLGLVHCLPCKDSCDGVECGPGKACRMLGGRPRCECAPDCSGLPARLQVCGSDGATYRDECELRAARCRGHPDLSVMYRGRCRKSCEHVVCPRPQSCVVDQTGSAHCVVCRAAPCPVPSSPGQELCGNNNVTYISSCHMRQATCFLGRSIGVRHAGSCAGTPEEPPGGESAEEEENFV
Sequence of Torsin-1A-interacting protein 1 (Homo sapiens) (Q5JTV8 whole entry, looked up): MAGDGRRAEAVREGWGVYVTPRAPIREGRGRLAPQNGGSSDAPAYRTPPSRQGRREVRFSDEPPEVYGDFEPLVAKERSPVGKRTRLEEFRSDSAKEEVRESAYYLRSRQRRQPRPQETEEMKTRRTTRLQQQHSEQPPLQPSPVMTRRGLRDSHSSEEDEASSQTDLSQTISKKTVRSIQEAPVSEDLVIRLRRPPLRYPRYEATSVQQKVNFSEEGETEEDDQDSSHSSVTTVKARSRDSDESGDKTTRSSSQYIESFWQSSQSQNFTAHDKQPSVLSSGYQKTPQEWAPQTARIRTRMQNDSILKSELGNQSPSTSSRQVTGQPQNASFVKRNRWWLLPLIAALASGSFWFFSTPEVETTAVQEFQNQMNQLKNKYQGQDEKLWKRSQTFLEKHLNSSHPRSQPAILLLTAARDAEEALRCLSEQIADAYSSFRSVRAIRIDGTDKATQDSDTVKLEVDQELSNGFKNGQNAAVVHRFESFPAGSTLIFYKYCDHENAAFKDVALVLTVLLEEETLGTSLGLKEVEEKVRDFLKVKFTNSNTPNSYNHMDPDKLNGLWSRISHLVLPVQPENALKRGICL
Sequence of Left-right determination factor 2 (Homo sapiens) (O00292 whole entry, looked up): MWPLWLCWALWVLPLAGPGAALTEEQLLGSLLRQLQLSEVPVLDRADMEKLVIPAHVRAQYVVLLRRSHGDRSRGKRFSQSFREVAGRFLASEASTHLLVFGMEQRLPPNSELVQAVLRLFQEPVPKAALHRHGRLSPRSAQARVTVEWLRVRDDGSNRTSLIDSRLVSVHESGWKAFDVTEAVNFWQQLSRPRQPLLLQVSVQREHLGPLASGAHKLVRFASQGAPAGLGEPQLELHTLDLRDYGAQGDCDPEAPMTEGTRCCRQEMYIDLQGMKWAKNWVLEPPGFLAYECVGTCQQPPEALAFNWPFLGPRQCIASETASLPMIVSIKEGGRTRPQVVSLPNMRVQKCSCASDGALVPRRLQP

SMILES	composite z-score [1]	composite z-score [2]	composite z-score [3]	z-score [4]	composite z-score [5]	composite z-score [6]	composite z-score [7]	composite z-score [8]	composite z-score [9]	composite z-score [10]	composite z-score [11]	z-score [12]	composite z-score [13]	composite z-score [14]	composite z-score [15]	composite z-score [16]	composite z-score [17]	composite z-score [18]	composite z-score [19]	composite z-score [20]
C=CC[C@@]1(C(=O)N2CCOCC2)N=C(c2ccc(OCCCO)cc2)O[C@@H]1c1ccccc1CN=[N+]=[N-]	0.706	0.906	1.18	1.02 (inactive)	1.48	1.32	0.749	1.05	0.472	1.34	1.44	-2.04	0.898	1.9	0.365	0.0998	0.191	-0.333	1.72	0.943
O=C1C2C=CC(C(O)c3ccc(Br)cc3)N(Nc3ccccc3F)C2C(=O)N1c1ccccc1 (stereo not given)	0.708	0.0952	0.703	-1.93 (inactive)	0.118	0.235	-0.309	0.0807	-0.325	0.404	0.861	-0.445	-0.134	0.0034	0.666	-0.0718	-0.0626	-0.571	-0.147	0.225
C=C(COC)/C(=C/C[C@H](OC(=O)c1ccncc1)c1ccccc1OCCO)c1cnc2ccccc2c1	1.32	0.29	-0.627	0.321 (inactive)	1.45	1.32	0.788	1.48	0.864	1.54	1.4	-2.29	0.76	-0.158	-0.857	-0.0405	-0.0626	0.0481	0.0493	1.04
COC(=O)[C@@]1(Cc2ccc(OC)cc2)[C@H]2c3cc(C(=O)N4CCCC4)n(Cc4c(-c5ccccc5)noc4C)c3C[C@H]2CN1C(=O)c1ccccc1	0.743	1.08	1.12	-3.14 (inactive)	1.4	0.495	0.713	1.2	-0.414	0.641	1.41	-2.21	-0.181	1.5	0.716	0.42	0.268	1.85	0.764	0.818
COCCOC(=O)N1C(=O)[C@@]2(c3cc(C#CCNC(N)=O)ccc31)[C@H](C(=O)N1CCc3cc(OC)c(OC)cc3C1)[C@H]1C(=O)O[C@H](c3ccccc3)[C@H](c3ccccc3)N1[C@@H]2c1ccccc1OCCO	1.26	0.073	0.315	0.0466 (inactive)	1.41	1.14	0.873	1.14	0.246	0.586	0.843	-1.03	0.76	1.29	0.582	-0.0786	-0.305	0.39	1.03	1.85
COc1ccc(-c2cc3c(c(CCc4ccccc4)n2)[Si](C(C)C)(C(C)C)OC3)cn1	-0.311	-0.128	-0.185	-0.0496 (inactive)	-0.121	-0.926	0.168	0.282	0.0275	0.529	-0.681	-0.42	0.209	-0.113	0.151	-0.15	-0.147	-0.115	-0.0389	0.104
[N-]=[N+]=NCc1ccccc1[C@H]1OC(c2ccc(OCCCO)cc2)=N[C@@]1(CCS(=O)(=O)c1ccccc1)C(=O)NCC(O)CO (stereo not given in full)	1.54	0.658	1.18	0.542 (inactive)	1.32	0.752	-0.0986	0.264	-0.0898	0.501	1.46	-0.157	-0.342	1.42	0.66	0.143	0.522	1.59	1.96	1.66
Cc1ccc(S[C@]2(C(=O)NCC(F)(F)F)CC(=O)N(Cc3ccccc3)[C@@H]2c2ccc(CO)cc2I)cc1	1.37	0.307	0.264	-0.432 (inactive)	-0.376	-0.342	-0.592	-0.507	-0.813	0.548	0.503	-2.48	-0.842	-0.0153	0.517	-0.0203	-0.0362	0.358	0.349	1.36
CCC[C@@H]1C[C@@]1(CCC)[C@@H](NC(=O)OCc1ccccc1)c1ccc(-c2ccccc2)cc1	-1.27	-0.163	0.565	-3.43 (inactive)	-0.933	-1.74	-1.1	-0.644	-0.496	1.47	-0.44	-1.5	-0.484	0.233	1.1	-0.0026	1.42	-0.304	-0.143	-0.899
CC(C)C(=C=CC[C@H](O)c1ccc(OCCO)cc1)C[C@H](O)c1ccccn1	0.471	-0.0813	-0.233	-0.544 (inactive)	0.275	0.372	-0.511	-0.11	-0.478	-0.262	1.22	-0.789	-0.0676	0.0123	-0.0896	-0.1	-0.0769	-0.132	0.859	1.6
COCCOC(=O)N1C(=O)[C@@]2(c3cc(C#CCCO)ccc31)[C@H](C(=O)Nc1nc3ccccc3s1)[C@H]1C(=O)O[C@H](c3ccccc3)[C@H](c3ccccc3)N1[C@@H]2c1ccccc1OCCO	1.42	0.331	0.411	0.0499 (inactive)	1.12	1.08	0.561	1.11	0.452	0.923	0.792	-1.71	0.674	0.827	-0.112	-0.0025	0.0469	-0.588	0.811	1.45
